Screening data (PubChem)
Compounds with a hit are over-represented: about 1.2% of the library has one in this group of screens.
Platelet DG rel = platelet dense granule release activity; AID 1663; inhibition, %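 (compounds screened at 7.5 µM in platelet-rich plasma)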; human platelet-rich plasma, SFLLRN dense granule ATP release, luminescence; hit rate 0.22% among 300,000;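 active = mean replicate score, as percent of positive control, at or above 50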
VLA-4 inh = inhibition in a human VLA-4 binding assay; VLA-4 expressing cells, ligand binding flow cytometry; inhibition, % (about 7 µM as worked out from the volumes in the protocol); hit rate 0.2% among 330,000; AID 2557; in the data active = inhibition above about 50%
SKN-1 inh = inhibitors of C. elegans SKN-1; C. elegans VP596 Pgst-4::GFP/RFP ratio, acrylamide-induced, 24 h; inhibition, % at 21.8 µM; hit rate 0.49% among 360,000;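 active = interference check ratio from 0.5 to 1.5 plus GFP to RFP signal ratio inhibition reaching or exceeding a fixed threshold, cut at about 30% in these data, passing the limit was not always enough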
ABCB6 inh 2 = inhibitors of human ABC transporter ABCB6; fluorescence ratio to DMSO, % at 10 µM; K562-ABCB6 porphyrin accumulation, flow cytometry, 1 h; hits give low values; hit rate 0.19% among 360,000; Q9NP58;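 active = fluorescence ratio to DMSO below 75%, the collection mean minus 3 SD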;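 also: signal is porphyrin accumulated inside mitochondria; 100% equals median channel fluorescence of DMSO control wells; lower ratio means ABCB6 inhibition with less porphyrin fluorescence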
Target sequence (Q9NP58 whole entry, looked up): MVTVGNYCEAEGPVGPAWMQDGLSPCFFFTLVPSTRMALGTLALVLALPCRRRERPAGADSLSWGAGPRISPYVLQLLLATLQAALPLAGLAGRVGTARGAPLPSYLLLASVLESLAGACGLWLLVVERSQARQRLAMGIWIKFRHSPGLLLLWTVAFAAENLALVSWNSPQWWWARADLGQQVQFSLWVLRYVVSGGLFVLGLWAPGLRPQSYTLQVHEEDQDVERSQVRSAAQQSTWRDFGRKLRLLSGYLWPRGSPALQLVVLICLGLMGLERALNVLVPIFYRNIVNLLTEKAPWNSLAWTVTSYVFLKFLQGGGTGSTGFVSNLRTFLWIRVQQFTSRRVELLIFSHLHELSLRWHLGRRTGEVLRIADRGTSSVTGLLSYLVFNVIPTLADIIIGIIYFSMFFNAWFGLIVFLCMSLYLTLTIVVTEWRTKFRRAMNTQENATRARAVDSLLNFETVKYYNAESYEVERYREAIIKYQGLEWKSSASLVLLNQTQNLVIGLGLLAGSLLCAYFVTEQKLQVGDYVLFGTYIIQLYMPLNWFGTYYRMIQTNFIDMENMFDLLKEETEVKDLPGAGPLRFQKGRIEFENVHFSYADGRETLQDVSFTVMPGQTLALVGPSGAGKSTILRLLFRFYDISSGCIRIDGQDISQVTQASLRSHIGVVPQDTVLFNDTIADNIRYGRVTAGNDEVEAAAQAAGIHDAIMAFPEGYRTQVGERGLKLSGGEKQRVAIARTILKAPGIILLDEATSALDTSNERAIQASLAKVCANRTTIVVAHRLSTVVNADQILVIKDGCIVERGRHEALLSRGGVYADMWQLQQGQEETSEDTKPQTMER
CR mimetic SO = caloric restriction mimetics inhibiting age-related superoxide in yeast; S. cerevisiae aged cells, superoxide DHE fluorescence; hits give low values; superoxide response (% of plate mean), % at 10 µM; hit rate 0.18% among 330,000; AID 2690;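 active = superoxide response under a set limit, about three screen SD below normal, cut at about 65% in these data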;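 also: yeast aged for seven days with compound at 30 °C before DHE staining; 100% = average MFI of all compound-treated wells on the plate with controls excluded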
* marks the source's active call; other numbers are inactive results.

How did CC1OC2CC(=O)OC2C2=C1C(=O)c1c(O)cccc1C2=O (stereo unspecified) do in these assays?
SKN-1 inh: -3; ABCB6 inh 2: 118

What do the screens show for `O=C(c1cccs1)N1CCc2c([nH]c3ccccc23)C1c1ccc(Cl)cc1` (stereo unspecified)?
Platelet DG rel: 4; VLA-4 inh: 12; SKN-1 inh: 50*; ABCB6 inh 2: 104; CR mimetic SO: 92

Results for C#CC(=O)N(c1cc(OC)ccc1OC)C(C(=O)NC1CCCC1)c1cccs1 (stereo unspecified) ?
Platelet DG rel: -1; VLA-4 inh: 5; SKN-1 inh: -2; ABCB6 inh 2: 64*; CR mimetic SO: 95

Results for COc1ccc(N(CC(=O)Nc2cccc(C)c2)S(=O)(=O)c2c(C)n[nH]c2C)cc1 ?
Platelet DG rel: -6; VLA-4 inh: 43; SKN-1 inh: 9; ABCB6 inh 2: 86; CR mimetic SO: 109

What do the screens show for `C/C(=N\Nc1ccc(Cl)c(C(=O)O)c1)c1ccc(Br)s1`?
Platelet DG rel: 7; VLA-4 inh: -6; SKN-1 inh: 44*; ABCB6 inh 2: 96; CR mimetic SO: 96

What do the screens show for `Cc1cccc(C)c1-n1nnnc1C(c1cc2ccccc2o1)N1CCN(C/C=C/c2ccccc2)CC1` (stereo unspecified)?
SKN-1 inh: 13; ABCB6 inh 2: 93

Results for COc1ccc(CN2CCCCCC2)cc1 ?
Platelet DG rel: 8; VLA-4 inh: 12; SKN-1 inh: 0; ABCB6 inh 2: 97; CR mimetic SO: 108

What do the screens show for `c1ccc(CCNc2ncnc3c2cnn3-c2ccccc2)cc1`?
Platelet DG rel: -6; VLA-4 inh: 7; SKN-1 inh: 35*; ABCB6 inh 2: 106; CR mimetic SO: 84

Results for O=C(/C=C/c1ccc(Cl)cc1Cl)Nc1ccc(CN2CCOCC2)cc1 ?
Platelet DG rel: -10; VLA-4 inh: 8; SKN-1 inh: 47*; ABCB6 inh 2: 93; CR mimetic SO: 115

Results for COc1ccc(CNC(=O)CC[C@H]2O[C@@H](n3cnc4c(NC(=O)c5ccccc5)ncnc43)[C@H](O)[C@@H]2O)cc1 ?
SKN-1 inh: -12; ABCB6 inh 2: 96

Results for COC(=O)CN1C(=O)[C@H]2[C@@H](/C=C/c3ccccc3)N3C(=O)CN(Cc4ccc(-c5ccccc5)cc4)C(=O)[C@@]3(C)[C@H]2C1=O ?
VLA-4 inh: 5; SKN-1 inh: 8; ABCB6 inh 2: 99; CR mimetic SO: 107

Results for CSc1nc(N2CCOCC2)c2c(c1C#N)CC(C)(C)OC2 ?
Platelet DG rel: 0; VLA-4 inh: 9; SKN-1 inh: 37*; ABCB6 inh 2: 98; CR mimetic SO: 94

What do the screens show for `CC(=O)Oc1ccc(Cn2c(C)c(C(=O)NC3CC3)sc2=O)cc1`?
SKN-1 inh: 1; ABCB6 inh 2: 101

What do the screens show for `O=C(O)C1CCCC2CN3CCc4c([nH]c5ccccc45)C3C(O)C21` (stereo unspecified)?
Platelet DG rel: 0; VLA-4 inh: -8; SKN-1 inh: 37*; ABCB6 inh 2: 99; CR mimetic SO: 97

Results for CCOc1ccc2nc(NC(=O)c3ccco3)sc2c1 ?
Platelet DG rel: 50*; VLA-4 inh: 10; SKN-1 inh: 35*; ABCB6 inh 2: 98; CR mimetic SO: 102

How did Cc1[nH]c2ccccc2c1C(=O)CSc1nc2cc(S(=O)(=O)N3CCCCC3)ccc2o1 do in these assays?
Platelet DG rel: 0; VLA-4 inh: 8; SKN-1 inh: 9; ABCB6 inh 2: 69*; CR mimetic SO: 97

How did CC1(C)ON=C(c2cccc(F)c2)NC1=O do in these assays?
SKN-1 inh: -7; ABCB6 inh 2: 101

Results for COCc1c(C(=O)OCC(=O)NCCc2ccc(S(N)(=O)=O)cc2)oc2ccccc12 ?
VLA-4 inh: -18; SKN-1 inh: -2; ABCB6 inh 2: 101; CR mimetic SO: 65*

Results for CCOc1cc(C(c2c(C)[nH][nH]c2=O)c2c(C)[nH][nH]c2=O)ccc1OS(=O)(=O)c1ccc(C)cc1 ?
Platelet DG rel: 9; VLA-4 inh: 29; SKN-1 inh: 46*; ABCB6 inh 2: 94; CR mimetic SO: 90

What do the screens show for `Cc1ccc(-n2c3c(cc(C(=O)NC4CCSC4=O)c2=O)C(=O)CC(C)(C)C3)cc1` (stereo unspecified)?
Platelet DG rel: 6; VLA-4 inh: -3; SKN-1 inh: -2; ABCB6 inh 2: 102; CR mimetic SO: 92

How did CCOC(=O)c1ccc2nc(NC(=O)c3ccco3)sc2c1 do in these assays?
Platelet DG rel: 29; VLA-4 inh: 0; SKN-1 inh: 20; ABCB6 inh 2: 101; CR mimetic SO: 104

What do the screens show for `CCOc1ccc(C(=O)CCC(=O)NNC(=O)c2ccncc2)cc1`?
Platelet DG rel: 19; VLA-4 inh: -5; SKN-1 inh: 2; ABCB6 inh 2: 95; CR mimetic SO: 107
